Reference: PubChem BioAssay (Tox21)
Records with an inconclusive call do not appear. The source made the active and inactive calls. Unless noted, the call rests on the fitted dose curve; in most records, active means well fitted curve in the direction sought with a large enough effect in the repeat runs; inconclusive means weak or mixed curves; inactive means no such curve, though single readings can be large; an effect the other way counts as inactive or inconclusive.

Legend:
[1] = qHTS assay for small molecules that induce genotoxicity in human embryonic kidney cells expressing luciferase-tagged ATAD5 (AID 651632); further: nearly all actives have a fitted effect of over 15% in size
How it was run: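 HEK293T cells carrying luciferase-tagged ATAD5 were given compound or DMSO vehicle and incubated 16 hr at 37C, 5% CO2. Luciferase activity was read after 30 min at room temperature with Amplite; a rise signals genotoxic stress.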

[2] = qHTS assay for small molecule agonists of the p53 signaling pathway - cell viability (AID 651633; calls by dose curve;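 further: p53RE-bla HCT reporter cells with a stable beta-lactamase p53 reporter; series mostly up to about 83 µM; nearly all actives have a fitted effect of over 30% in size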)
How it was run: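 p53RE-bla cells, seeded at 4,000 per well and rested 5 h at 37 C/5% CO2, received compounds in DMSO for 16 h at 37 C. CellTiter-Glo was then added, and luminescence was read after 30 min at room temperature to gauge cytotoxicity.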

[3] = qHTS assay for small molecules that induce genotoxicity in human embryonic kidney cells expressing luciferase-tagged ATAD5 - cell viability (AID 651634; calls by dose curve; further: nearly all actives have a fitted effect of over 25% in size)
How it was run: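 HEK293T cells carrying luciferase-tagged ATAD5, 2,000 cells/well, exposed to compound for 15.5 hr at 37C. Viability read as live-cell protease activity by CellTiter-Fluor fluorescence after 30 min at 37C.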

[4] = qHTS assay for small molecule disruptors of the mitochondrial membrane potential - cell viability (AID 720634; calls by dose curve;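 further: human HepG2 liver cancer cells; series mostly up to about 83 µM; nearly all actives have a fitted effect of over 20% in size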)
How it was run: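 HepG2 cells, 2,000 per well, attached overnight, then treated 1 hr at 37 C, 5% CO2. Viability read as ATP by CellTiter-Glo luminescence after 30 min at room temperature. Read in the same wells as the m-MPI membrane-potential dye assay.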

[5] = qHTS assay for small molecule disruptors of the mitochondrial membrane potential (AID 720635)
How it was run: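 HepG2 cells (2,000/well) attached overnight at 37C, then took compound for 1 hr at 37C, 5% CO2. Mito-MPS dye was added for 30 min; fluorescence was read at 490/535 nm (monomers) and 540/590 nm (aggregates).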

[6] = qHTS assay to test for compound auto fluorescence at 590 nm (red) in HepG2 cells (AID 720674)
How it was run: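 Intrinsic compound fluorescence in the red window (Ex/Em 540/590 nm) is measured in attached HepG2 cells exposed for 1 hr, DMSO vehicle as baseline, benchmarked to Rose Bengal sodium.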

[7] = qHTS assay to test for compound auto fluorescence at 535 nm (green) in HepG2 cells (AID 720675)
[8] = qHTS assay to test for compound auto fluorescence at 460 nm (blue) in HEK293 cells (AID 720678)
How it was run: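 Blue-channel (Ex/Em 405/460 nm) intensity measured in HEK293 cultures after overnight compound exposure at 37C; signal expressed relative to triamterene. Cells plated 2,000 per well in 10% dialyzed FBS medium and allowed 4-5 hr to attach.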

[9] = qHTS assay to test for compound auto fluorescence at 590 nm (red) in HEK293 cells (AID 720679)
How it was run: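 Red-channel autofluorescence (Ex/Em 540/590 nm; Rose Bengal sodium reference) was measured after overnight 37C, 5% CO2 exposure of attached HEK293 cells, 2,000 per well in medium with 10% dialyzed FBS.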

[10] = qHTS assay to test for compound auto fluorescence at 535 nm (green) in HEK293 cells (AID 720680)
[11] = qHTS assay to test for compound auto fluorescence at 460 nm (blue) in HEK293 cell free culture (AID 720681)
How it was run: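 Test compounds were pinned into cell-free culture medium (DMEM with 10% FBS) and fluorescence was read directly at Ex/Em 405/460 nm. Signals were expressed as fluorescence equivalents of triamterene, with DMSO vehicle as control.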

[12] = qHTS assay to test for compound auto fluorescence at 535 nm (green) in HEK293 cell free culture (AID 720682)
How it was run: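 Green-label autofluorescence (485 nm excitation, 535 nm emission) measured on compound added to cell-free culture medium (DMEM, 10% FBS). Output is expressed relative to fluorescein.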

[13] = qHTS assay to test for compound auto fluorescence at 590 nm (red) in HEK293 cell free culture (AID 720683)
How it was run: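 Tox21 10K library compounds were pinned into cell-free DMEM with 10% FBS and fluorescence was read at excitation 540 nm. Activity is expressed as Rose Bengal sodium equivalency.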

[14] = qHTS assay to test for compound auto fluorescence at 590 nm (red) in HepG2 cell free culture (AID 720684)
How it was run: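 Measured in medium alone (MEM containing 10% FBS) following pintool addition of compound; emission at 590 nm with 540 nm excitation, referenced to Rose Bengal sodium.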

[15] = qHTS assay to test for compound auto fluorescence at 460 nm (blue) in HepG2 cell free culture (AID 720685)
How it was run: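 Compound (23 nL) or DMSO pinned into cell-free MEM with 10% FBS; blue fluorescence read at 405/460 nm excitation/emission, expressed as auto-fluorescence equivalency to triamterene.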

[16] = qHTS assay to test for compound auto fluorescence at 535 nm (green) in HepG2 cell free culture (AID 720686)
[17] = qHTS assay to test for compound auto fluorescence at 460 nm (blue) in HepG2 cells (AID 720687)
How it was run: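 Cells (2,000/well in MEM with 10% FBS) attached overnight at 37 C, then were exposed to compound or DMSO for 1 hr at 37 C, 5% CO2. Fluorescence read at Ex/Em 405/460 nm, expressed as triamterene-equivalent signal.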

[18] = target: Glucocorticoid receptor (Homo sapiens) (UniProt P04150); test: qHTS assay to identify small molecule agonists of the glucocorticoid receptor (GR) signaling pathway (AID 720691; active means well fitted activation curve with a large enough effect in the signal ratio in the repeat runs, not every such curve was filed as active; the % refers to the signal ratio)
Chain of Glucocorticoid receptor (Homo sapiens) (P04150 whole entry, looked up): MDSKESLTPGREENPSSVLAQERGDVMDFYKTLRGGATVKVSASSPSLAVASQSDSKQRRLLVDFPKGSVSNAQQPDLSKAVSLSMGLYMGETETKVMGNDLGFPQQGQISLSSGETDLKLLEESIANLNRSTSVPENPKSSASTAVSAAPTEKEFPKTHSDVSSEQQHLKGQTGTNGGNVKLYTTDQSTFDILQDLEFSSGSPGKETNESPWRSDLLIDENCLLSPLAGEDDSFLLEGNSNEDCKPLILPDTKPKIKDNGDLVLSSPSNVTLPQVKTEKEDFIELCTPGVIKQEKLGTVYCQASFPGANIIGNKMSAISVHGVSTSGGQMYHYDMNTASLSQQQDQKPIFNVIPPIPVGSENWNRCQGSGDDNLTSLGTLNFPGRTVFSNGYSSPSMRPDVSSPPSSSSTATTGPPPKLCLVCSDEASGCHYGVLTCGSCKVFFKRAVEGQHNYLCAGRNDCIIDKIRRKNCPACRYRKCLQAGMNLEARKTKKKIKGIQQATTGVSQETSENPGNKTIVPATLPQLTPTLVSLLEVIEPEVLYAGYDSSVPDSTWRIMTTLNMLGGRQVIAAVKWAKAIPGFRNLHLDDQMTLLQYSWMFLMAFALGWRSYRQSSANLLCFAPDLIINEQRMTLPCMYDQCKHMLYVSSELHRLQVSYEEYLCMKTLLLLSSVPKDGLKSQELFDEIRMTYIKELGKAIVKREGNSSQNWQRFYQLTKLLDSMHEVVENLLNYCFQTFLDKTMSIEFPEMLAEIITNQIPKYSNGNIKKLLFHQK
How it was run: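 GR-bla HeLa cells carrying a GRE-driven beta-lactamase reporter, exposed to compounds for 18 h at 37 C. Reporter activation read as fluorescence after 2 h with LiveBLAzer B/G FRET substrate at room temperature.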

[19] = target: Glucocorticoid receptor (Homo sapiens) (UniProt P04150); test: qHTS assay to identify small molecule antagonists of the glucocorticoid receptor (GR) signaling pathway (AID 720692; active means well fitted inhibition curve with a large enough effect in the signal ratio in the repeat runs, not every such curve was filed as active; the % refers to the signal ratio)
How it was run: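 GR-bla HeLa cells carrying a GRE-driven beta-lactamase reporter received compound after 4 h plating, then dexamethasone (5 nM final). After 18 h at 37C, the FRET substrate was loaded for 2 h at room temperature and fluorescence read.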

Measured: Potency

CCNC(=O)NCc1cccc(Cl)c1
inactive: [1] | [2] | [3] | [4] | [5] | [6] | [7] | [8] | [9] | [10] | [11] | [12] | [13] | [14] | [15] | [16] | [17]

CC12CCC(C1)C(C)(C)C2O (configuration not stated)
inactive: [1] | [2] | [3] | [4] | [5] | [6] | [7] | [8] | [9] | [10] | [11] | [12] | [13] | [14] | [15] | [16] | [17]

OCCN1CCOCC1
inactive: [1] | [2] | [3] | [4] | [6] | [7] | [8] | [9] | [10] | [11] | [12] | [13] | [14] | [15] | [16]

CC(C)C1OCCN1CCOC(=O)NCCCCCCNC(=O)OCCN1CCOC1C(C)C (configuration not stated)
inactive: [1] | [2] | [3] | [4] | [6] | [7] | [8] | [9] | [10] | [11] | [12] | [13] | [14] | [15] | [16] | [17] | [18] | [19]

CCCC(=O)OCCC(C)CCC=C(C)C (configuration not stated)
inactive: [1] | [2] | [3] | [4] | [5] | [6] | [7] | [8] | [9] | [10] | [11] | [12] | [13] | [14] | [16] | [17]

CN(C)CCN(C)CCO
inactive: [1] | [2] | [3] | [4] | [5] | [6] | [7] | [8] | [9] | [10] | [11] | [12] | [13] | [14] | [15] | [16] | [17] | [18]

CN(C)CCCO[C@@H]1[C@H]2OC(C)(C)O[C@H]2O[C@@H]1C(O)CO (some centres not stated)
inactive: [1] | [2] | [3] | [4] | [5] | [6] | [7] | [8] | [9] | [10] | [11] | [12] | [13] | [14] | [15] | [16] | [17] | [18] | [19]

CC(C)CO
inactive: [1] | [2] | [3] | [4] | [5] | [6] | [7] | [8] | [9] | [10] | [11] | [12] | [13] | [14] | [15] | [16] | [17] | [18]

CC(C)(CO)C(O)C(=O)NCCCO (configuration not stated)
inactive: [1] | [2] | [3] | [4] | [5] | [6] | [7] | [8] | [9] | [10] | [11] | [12] | [13] | [14] | [16] | [17]

O=NN(CCCl)C(=O)NC1CCCCC1
inactive: [1] | [2] | [3] | [4] | [5] | [6] | [7] | [8] | [9] | [10] | [11] | [12] | [13] | [14] | [15] | [16] | [17]

CN(C)C(C)(C)CO
inactive: [1] | [2] | [3] | [4] | [5] | [6] | [7] | [8] | [9] | [10] | [11] | [12] | [13] | [14] | [15] | [16] | [17] | [18] | [19]

CN1C[C@@H]2C[C@H]1CN2c1cc2c(cc1F)c(=O)c(C(=O)O)cn2C1CC1
inactive: [1] | [2] | [3] | [4] | [6] | [7] | [8] | [9] | [10] | [11] | [12] | [13] | [14] | [15] | [16] | [17] | [18]

O=Cc1ccccc1Cl
inactive: [1] | [2] | [3] | [4] | [5] | [6] | [7] | [8] | [9] | [10] | [11] | [12] | [13] | [14] | [16] | [17] | [18] | [19]

COc1cc2c(cc1OC)C(=O)C(CC1CCN(Cc3ccccc3)CC1)C2 (configuration not stated)
inactive: [1] | [2] | [3] | [4] | [5] | [6] | [7] | [8] | [9] | [10] | [11] | [12] | [13] | [14] | [16] | [17]

Cn1c(=O)c2c(ncn2CCO)n(C)c1=O
inactive: [1] | [2] | [3] | [4] | [5] | [6] | [7] | [8] | [9] | [10] | [11] | [12] | [13] | [14] | [16] | [17]
